In all, about 33,000 sequences were measured (“E-score (-0.5 to 0.5)”: median about -0.032, highest 2% from about 0.36 on). This is one part of a sample in which the highest values are shown more often than they occur.
These sequences were tested against T1, Sko1 (UniProt Q02100) (assay: PBM E-score (8-mer binding enrichment) (E-score (-0.5 to 0.5)); higher = stronger / more preferred TF binding). Settings: protein concentration: 200 nM; construct: GST-full length.
T1 sequence: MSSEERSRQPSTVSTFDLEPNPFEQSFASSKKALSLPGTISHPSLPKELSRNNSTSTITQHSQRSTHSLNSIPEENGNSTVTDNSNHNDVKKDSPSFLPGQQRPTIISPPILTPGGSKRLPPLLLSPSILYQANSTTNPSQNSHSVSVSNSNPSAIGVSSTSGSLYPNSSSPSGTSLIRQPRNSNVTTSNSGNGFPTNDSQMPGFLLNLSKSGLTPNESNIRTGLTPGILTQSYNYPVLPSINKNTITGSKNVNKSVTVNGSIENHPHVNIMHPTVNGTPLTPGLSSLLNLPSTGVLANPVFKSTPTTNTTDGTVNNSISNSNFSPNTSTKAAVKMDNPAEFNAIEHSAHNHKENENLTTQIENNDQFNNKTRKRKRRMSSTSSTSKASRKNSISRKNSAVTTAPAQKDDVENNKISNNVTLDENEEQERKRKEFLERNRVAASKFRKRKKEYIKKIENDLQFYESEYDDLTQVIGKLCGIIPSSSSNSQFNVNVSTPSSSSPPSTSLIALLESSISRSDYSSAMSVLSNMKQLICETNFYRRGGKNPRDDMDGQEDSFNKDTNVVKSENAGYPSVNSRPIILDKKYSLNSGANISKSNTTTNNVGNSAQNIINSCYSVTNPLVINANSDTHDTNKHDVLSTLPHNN
Description: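 Universal 'all 10-mer' protein binding microarrays (Agilent AMADID 015681) probed with GST-tagged S. cerevisiae TFs (full-length or DBD) made by in vitro transcription/translation (PURExpress), about 100-200 nM. Bound TF was detected with fluorescent anti-GST. Each ungapped 8-mer (which stands for itself and its reverse complement) is scored by the PBM enrichment score (E-score), a modified Wilcoxon-Mann-Whitney statistic from -0.5 to +0.5, computed with the Universal PBM Analysis Suite. Scale: above 0.35 generally sequence-specific binding.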

Which “PBM E-score” value does the source give for GGAGGCCC here?
The value was -0.241.

For GTAATGGA, which “PBM E-score” value is on record?
The value was 0.402.

ACGGTTTA was tested. Which “PBM E-score” value did it give?
Its value is -0.0562.

CTTGAATC was tested. Which “PBM E-score” value did it give?
The value was -0.0656.

Which “PBM E-score” value does the source give for AGGTATTC here?
The value was 0.0465.

With CTAAGATA as the sequence, how does the “PBM E-score” value read?
Its value is -0.023.

Which “PBM E-score” value does the source give for CGTATGAG here?
Its value is 0.267.

GCGGCATA was tested. Which “PBM E-score” value did it give?
The value was 0.0318.

AAAGACGT was tested. Which “PBM E-score” value did it give?
Its value is 0.448.

Which “PBM E-score” value does the source give for GTGCGCAA here?
The value was 0.114.

Which “PBM E-score” value does the source give for CAGTAAGA here?
The value was 0.0474.

With CACGTTCA as the sequence, how does the “PBM E-score” value read?
Its value is 0.171.

With AAACGTAT as the sequence, how does the “PBM E-score” value read?
Its value is 0.429.

With ATTTTGGC as the sequence, how does the “PBM E-score” value read?
Its value is 0.11.

For AATCATAG, which “PBM E-score” value is on record?
Its value is 0.126.

TACACGGA was tested. Which “PBM E-score” value did it give?
Its value is 0.142.

With GAGTCATA as the sequence, how does the “PBM E-score” value read?
The value was 0.122.

Which “PBM E-score” value does the source give for CGTCGCCA here?
Its value is 0.0172.

Which “PBM E-score” value does the source give for AACACGTG here?
The value was 0.395.

With CATTACCC as the sequence, how does the “PBM E-score” value read?
The value was -0.0584.

With ATAAATAC as the sequence, how does the “PBM E-score” value read?
Its value is 0.23.

How did the “PBM E-score” value turn out when CGAGTCGC was run?
Its value is -0.243.

Which “PBM E-score” value does the source give for CCGTAGGC here?
Its value is -0.293.

How did the “PBM E-score” value turn out when CAGACCAC was run?
The value was -0.0177.

How did the “PBM E-score” value turn out when AATGCGTC was run?
The value was 0.185.

How did the “PBM E-score” value turn out when CACGTAGA was run?
The value was 0.39.

How did the “PBM E-score” value turn out when CGATTGTC was run?
The value was 0.0842.

With CACGCACC as the sequence, how does the “PBM E-score” value read?
Its value is 0.115.

TCAACCGA was tested. Which “PBM E-score” value did it give?
The value was 0.204.

How did the “PBM E-score” value turn out when ACCGTAAC was run?
The value was -0.135.

How did the “PBM E-score” value turn out when CTGGTGGA was run?
The value was -0.185.

For CTTTCATA, which “PBM E-score” value is on record?
Its value is 0.257.

For AACTTACC, which “PBM E-score” value is on record?
Its value is -0.0258.

With CCCCAACC as the sequence, how does the “PBM E-score” value read?
Its value is -0.062.

Which “PBM E-score” value does the source give for GTGAGCCA here?
Its value is -0.0673.

With AGGTATAT as the sequence, how does the “PBM E-score” value read?
The value was 0.184.

For GCGTATCC, which “PBM E-score” value is on record?
The value was 0.142.

With GCACGTTA as the sequence, how does the “PBM E-score” value read?
The value was 0.274.

ACGTATTG was tested. Which “PBM E-score” value did it give?
Its value is 0.464.

With GAGCGTAA as the sequence, how does the “PBM E-score” value read?
The value was 0.218.

With ACGTCTAT as the sequence, how does the “PBM E-score” value read?
The value was 0.338.

For CCACGTGA, which “PBM E-score” value is on record?
The value was 0.339.

Which “PBM E-score” value does the source give for GGTCATTA here?
Its value is 0.232.

ACCGTAAA was tested. Which “PBM E-score” value did it give?
Its value is 0.206.

ACCTGGCG was tested. Which “PBM E-score” value did it give?
The value was -0.109.

With ACTTCTAA as the sequence, how does the “PBM E-score” value read?
The value was -0.0244.

How did the “PBM E-score” value turn out when ATAATTAC was run?
Its value is 0.376.

Which “PBM E-score” value does the source give for GCCACGTA here?
The value was 0.421.

For CGTATACC, which “PBM E-score” value is on record?
The value was 0.132.

How did the “PBM E-score” value turn out when CTTACGCA was run?
The value was 0.427.

With AGCGACAG as the sequence, how does the “PBM E-score” value read?
Its value is -0.155.

With GATTACGC as the sequence, how does the “PBM E-score” value read?
The value was 0.425.

With CAAGTACC as the sequence, how does the “PBM E-score” value read?
Its value is -0.0542.

How did the “PBM E-score” value turn out when GATTCGTA was run?
Its value is 0.251.

CCAGTACG was tested. Which “PBM E-score” value did it give?
The value was 0.215.

How did the “PBM E-score” value turn out when AACACGTA was run?
Its value is 0.459.

How did the “PBM E-score” value turn out when AATTACAT was run?
The value was 0.375.

Which “PBM E-score” value does the source give for GTCTGGGA here?
Its value is -0.133.

Which “PBM E-score” value does the source give for ATAGCACG here?
Its value is -0.0293.

CCGTATTC was tested. Which “PBM E-score” value did it give?
Its value is 0.0573.

With ACATCTCT as the sequence, how does the “PBM E-score” value read?
The value was 0.0591.

With AATGAGTA as the sequence, how does the “PBM E-score” value read?
The value was 0.178.

For CTTACGGC, which “PBM E-score” value is on record?
The value was -0.277.

How did the “PBM E-score” value turn out when GAAATTAC was run?
The value was 0.323.

ACGTAGTG was tested. Which “PBM E-score” value did it give?
The value was 0.452.

With CACGTAGG as the sequence, how does the “PBM E-score” value read?
The value was 0.396.

For AGTGCAGA, which “PBM E-score” value is on record?
The value was -0.0919.

With ATCATAGA as the sequence, how does the “PBM E-score” value read?
The value was 0.205.

CAAACCAA was tested. Which “PBM E-score” value did it give?
Its value is -0.0239.

With AGACGTAG as the sequence, how does the “PBM E-score” value read?
The value was 0.382.

How did the “PBM E-score” value turn out when CACGCATA was run?
The value was 0.0358.

Which “PBM E-score” value does the source give for CTTTGGAA here?
Its value is -0.0181.

For CTCATATA, which “PBM E-score” value is on record?
Its value is 0.0195.

Which “PBM E-score” value does the source give for ATGTCAGG here?
Its value is 0.0993.

For GGCCTCAC, which “PBM E-score” value is on record?
Its value is -0.0829.

With AAGGGAGG as the sequence, how does the “PBM E-score” value read?
Its value is -0.244.

CGTTTACA was tested. Which “PBM E-score” value did it give?
Its value is 0.138.

For AATACGTG, which “PBM E-score” value is on record?
The value was 0.458.

For CCGTCATA, which “PBM E-score” value is on record?
The value was 0.368.

With GCGTAAAC as the sequence, how does the “PBM E-score” value read?
The value was 0.281.

AGATGTAA was tested. Which “PBM E-score” value did it give?
The value was 0.256.

Which “PBM E-score” value does the source give for GGTCGTGA here?
Its value is 0.0516.

CACGCCGG was tested. Which “PBM E-score” value did it give?
The value was -0.211.

Which “PBM E-score” value does the source give for AAACATCA here?
The value was 0.189.

AACGTTCA was tested. Which “PBM E-score” value did it give?
The value was 0.0648.

With CGACCGCA as the sequence, how does the “PBM E-score” value read?
Its value is -0.266.

How did the “PBM E-score” value turn out when ATTACGCA was run?
The value was 0.47.

With CGCGTAAG as the sequence, how does the “PBM E-score” value read?
The value was 0.352.

Which “PBM E-score” value does the source give for GACGTCCA here?
Its value is 0.331.

For CTCACTAA, which “PBM E-score” value is on record?
The value was 0.118.

AGGTCAAG was tested. Which “PBM E-score” value did it give?
Its value is -0.193.

ATAAGAGA was tested. Which “PBM E-score” value did it give?
The value was 0.0988.

For AGTGACGA, which “PBM E-score” value is on record?
The value was 0.419.

How did the “PBM E-score” value turn out when AAAGGGGT was run?
The value was -0.26.

For CAATCTGG, which “PBM E-score” value is on record?
Its value is -0.104.

AACTAATT was tested. Which “PBM E-score” value did it give?
Its value is 0.182.

Source: the supplement of paper PMC3334620
